In the experiment the test system is VDR:RXRa (NR concentration 270 nM, RXRa partner concentration 90 nM). Put plainly: PBM binding z-score (relative to random genomic background probes); higher = stronger binding; sequences stand for … in GC…GCGATTGACAGCGTAGAATGAAGG
Here is the method:
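Protein-binding microarray (Agilent 4x180K custom design, double-stranded 60-nt probes: 5' GC cap, 34-nt variable region, 24-nt constant primer region; full probe sequence given). Purified or IVT nuclear receptor:RXRα heterodimers (3:1 NR:RXRα, mostly 270:90 nM) or homodimers were incubated for 1 h in PBS with 2% milk and no ligand, then detected with Alexa488 antibodies. Fluorescence from o1-orientation probes (~5 replicates averaged) was converted to z-scores against 500 random hg19 background probes. Variable regions are seed direct-repeat (DR0–DR5) sites, all their single-nucleotide variants and half-site ablations.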
Consider CCTAGCAGGCCAGGGTAACTCAAGCATTTCGCTT, for which the PBM binding z-score was -0.743. As to CCAGACAGGTTAAAGGTAACTCAGTCTGGTACGC, the PBM binding z-score amounted to 1.62. ATCGAAAGGTCGTTAGGTGAGTATACAGAAAGGC yielded a PBM binding z-score of 3.58. Turning to TCTTGTAGATCACGCAGGTTAAGAAAGCCTGAGT, the PBM binding z-score was determined as 0.662.

Regarding ATCTCTAGGTAACCAAGTTCATTGAATGCCGAAC, the PBM binding z-score stood at 5.68. Under CCTACTGGGCCATCTGGTCATTGATATCAACGTT stands -0.267; under ACAGACCGGTGAGTGAAGGTAACTCAGCTGGACG, -0.63; under TCTTGTAGATCAAAGTTTAAGAAAGCCGAAGCCT, 0.555. Next, ATCTCTAGGTAACAAGTGCAGTGAAAGAGAGGAC: 0.287.

CAGACAGGGTCAGCTAGGCCAGAGTAGGGACGGC came in with a PBM binding z-score of 3.81. Next, CGAACTAGGTCACAACAGGACAGTGAAGGATGAT: 2.16.

In turn, ACTATTAGTTGAGACGAGGGCAACAGATAGGTTG yielded a PBM binding z-score of 0.625. Next, AGAATGAGGTTATACGTAGATCAGGGTAGAAAGT: 1.49; AGAATGAGGTTATTAAGATCAGTGAATTGCGGTC: 2.5. TCATATAGGTAAGGGTGAAAGTCGAACGATATGA gave a PBM binding z-score of 0.991. For the sequence CCTGACAGGTGAGAAGGTAACTCAGCCTCGATTA, the PBM binding z-score is -0.0801. Under ATCTCTAAGTAAGACTCAGTTCAGTGAAGAACGC stands 0.712. Consider TAGCCTGGGTCATGCGGGCCAGTATAGTGTCGGC, for which the PBM binding z-score is 3.07. Next, TCTTGTATATCAAAGGTTAAGAAAGCCGAAGCCT: 1.91; TAGGCTAGGTCATTCAGGGGCCAGTATAGAAAGC: 3.24.

As for TCTTGTAGATCAAGAAGGTTAAGAAAGCCTGAGT, the PBM binding z-score was determined as 1.16. Under TCTAGTTGGTCACGGAGGTCGCACACGACGGGTA stands 4.06; under GATACAGGGTCAAGGCCATAGTACGCGTATTGAT, 4.21; under GCTTGTAGATCAAGATTAAGAAAGACTAAGCTAA, -0.528.

Consider AGTCAAAGTTCATCTAGGTAAGGTAAGATATGCT, for which the PBM binding z-score turned out to be 4.6. Under TCTTGTAGATCAAGCAGGTTAACAAAGCCTGAGT stands 0.729. Under GCGAATGGGGCATCAGCAGGTTACCATAACTTAA stands -0.212; under TCTAATAGTTGATTAGGGCAACCGAAACAGCGGA, 0.582; under ATATGTCGGTTAAGGGTCATTCAGGTTGGTTCGC, 5.48. Take GGAACGAAGGCAAAGTTGATAGCATCTGTCGACG: the PBM binding z-score was -0.832. Under CCTACTGGGCCAAGGTCATTGAACAGTCAAAGCA stands 3.39. As for TCTTGTAGTTCAGCAGGTTAAGAAAGCTGGCCAA, the PBM binding z-score worked out at 1.78. Under ATATGTAGGTTAGGTGGGGTCATTCAGACTAGGC stands 6.5; under CACACTAGGTCACGAAAGGTCAAAGTCGAATGAC, 7.02.

Take ATCTCTAGGTTACAAGTTCAGTGAAAGAGAGGAC: the PBM binding z-score was found to be 2.7.

As for CTGACTGGGGCAAGGTTACCATAACGCACAGCCA, the PBM binding z-score is 0.261. With TAGCCTAGGTCGTTGGGCCAGTATAGTACGCATC, the PBM binding z-score worked out at 0.153. Under ATCTCTAGGTAAAAGTTCAGTAAATCCCGAGGAT stands 1.19; under GCTAGCAGGCCATATGGGTCACTCAATGACGGGC, 0.951. Under AATACCGGGTCATCGTAGGCCAGAGTACGCACAG stands 4.42.

Source of the values: the supplement of paper PMC6555819.
